Screens (PubChem BioAssay)
The list is not random: actives were taken first. Their share in the collection is about 3.2%.
Rtt109 HAT inh: inhibitors of C. albicans Rtt109/Vps75 HAT, primary screen, biochemical, ThioGlo CoA-SH fluorescence, plate reader | Histone acetyltransferase RTT109 (Candida albicans (strain SC5314 / ATCC MYA-2876)), … | purified Rtt109/Vps75, 4 h | inhibition, % at 34.9 µM | 0.16% of 330,000 active | AID 540336, 2011;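 active = inhibition of at least 50% in every replicate; inconclusive = best replicate reaches 50% inhibition but some replicates fall short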
SMARCA2 activ: SMARCA2 (BRM) function activators, primary screen, cell-based, luminescence, high throughput; AID 652017, 2013; MG213 cells, MMTV-luciferase reporter, dexamethasone, overnight; activation, % at 9.1 µM; 1% of 370,000 active; in the data active = activation above about 7.8%
dFosB act: activators of delta FosB homodimer, primary screen, biochemical, fluorescence polarization, TAMRA-CDK5 oligo, single point; purified delta FosB; percent of positive-control signal above neutral wells; activation, % at 25 µM; 0.99% of 340,000 active; AID 493131, 2011;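 active = mean activation above about 17%, with every replicate also reaching it, limit read from the data, passing the limit was not always enough; inconclusive = only one of the two conditions met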
CDK5 p35 inh: inhibitors of human CDK5/p35 kinase, primary screen, biochemical, single concentration; Cyclin-dependent kinase 5 (Homo sapiens) + Cyclin-dependent kinase 5 activator 1 (Homo …; Recombinant CDK5/p35, ADP-Glo luminescence, 60 min; inhibition, % at 10 µM; 0.01% of 330,000 active;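 active = highest replicate inhibition of at least 50% and at least 75% of replicates reaching 50%; inconclusive = only one of the two criteria met; inactive = both criteria failed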
DYRK1A inh: rat Dyrk1A kinase inhibitors, primary screen, biochemical, single point, plate reader | ADP-Glo luminescence, NFATc1 peptide | Dual specificity tyrosine-phosphorylation-regulated kinase 1A (Rattus norvegicus), Q63470 | 0.43% of 310,000 active | inhibition, % at 12.5 µM | AID 504441, 2011; in the data active = inhibition above about 50%
esBAF inh: Bmi1 luciferase reporter increase in mESCs, primary screen, esBAF inhibitor project, mouse ES cells, Bmi1 luciferase knock-in, single point; 24 h; 100% = twice the neutral-well signal; reporter increase, % at 12.5 µM; 2% of 350,000 active; in the data active = activation above about 40%; inconclusive = no clear call, values can overlap the other calls;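 note: a rise in the Bmi1 reporter signal indicates esBAF inhibition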
SMARCA2 conf: SMARCA2 (BRM) function activators, confirmation, cell-based, luminescence, triplicate. shares compounds with SMARCA2 activ. MG213 cells, MMTV-luciferase with dexamethasone, overnight; MG213 cells expressing E1A, Rb sequestered; DMSO wells 0%, reference activator 100%. 30% of 3,500 active. activation, % at 9.1 µM;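 active = activation above its plate's cutoff, the mean activation of tested wells plus 3 SD, cut at about 7.9% in these data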
VP16 Luc act: GAL4-VP16 luciferase reporter activation, counter-screen for SMARCA2 (BRM) activator project, cell-based, pG5luc, luminescence, high throughput. shares compounds with SMARCA2 activ. HEK293 GAL4-VP16 pG5luc reporter; scaled: DMSO wells 0%, SAHA wells 100%. activation, % at 9.1 µM. 41% of 3,500 active. AID 686939, 2013;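 active = activation above the solvent-only control well mean plus 3 SD, averaged across control plates, cut at about 5.2% in these data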
A number is an active result.

For COc1ccc(-c2nc(N)ncc2-c2ccc(OC)c(OC)c2)c(O)c1 the results were Rtt109 HAT inh inactive, SMARCA2 activ 8.1, dFosB act inactive, CDK5 p35 inh inactive, DYRK1A inh inactive, esBAF inh inactive, SMARCA2 conf inactive and VP16 Luc act inactive.
For Cc1cccc(Cc2cnc(NC(=O)c3ccc(C)o3)s2)c1 the results were Rtt109 HAT inh inactive, SMARCA2 activ 11, dFosB act inactive, CDK5 p35 inh inactive, DYRK1A inh inactive, SMARCA2 conf inactive and VP16 Luc act inactive.
Screening COc1ccc(C2=Nn3c(nnc3-c3ccccc3C(F)(F)F)SC2)cc1OC1CCOC1 (configuration not stated) returned Rtt109 HAT inh inactive, SMARCA2 activ 8.4, dFosB act inactive, CDK5 p35 inh inactive, DYRK1A inh inactive, esBAF inh inactive, SMARCA2 conf 16 and VP16 Luc act 5.9.
`Cc1cc(C(=O)Nc2cccc3c2O[C@@H](CN(C)S(=O)(=O)c2cccs2)[C@H](C)CN([C@@H](C)CO)C3=O)n(C)n1` gave esBAF inh inactive.
COc1ccc(S(=O)(=O)N(C)C[C@H]2Oc3c(NS(=O)(=O)c4ccc(Cl)cc4)cccc3C(=O)N([C@H](C)CO)C[C@H]2C)cc1 was read as esBAF inh inactive.
Cc1ccc(C)c(S(=O)(=O)N2CCN(c3nc(CN4CCOCC4)nc4sc(C)c(C)c34)CC2)c1 was read as Rtt109 HAT inh inactive, SMARCA2 activ 9.1, dFosB act inactive, CDK5 p35 inh inactive, DYRK1A inh inactive, esBAF inh inactive, SMARCA2 conf inactive and VP16 Luc act inactive.
For Cc1nn(-c2ccccc2)c(N)c1N=Nc1ccccc1 the results were Rtt109 HAT inh inactive, SMARCA2 activ inactive, dFosB act inactive, CDK5 p35 inh inactive and DYRK1A inh inactive.
CC(=O)Oc1ccc(-c2cc3c(OC(C)=O)cc(OC(C)=O)cc3oc2=O)cc1 was read as Rtt109 HAT inh inactive, SMARCA2 activ inactive, dFosB act inactive, CDK5 p35 inh inactive, DYRK1A inh inactive and esBAF inh inactive.
O=C(CSc1nnc(-c2ccccn2)o1)Nc1ccccc1Cl was read as SMARCA2 activ 8.0, dFosB act inactive, CDK5 p35 inh inactive, DYRK1A inh inactive, esBAF inh inactive, SMARCA2 conf 13 and VP16 Luc act 12.
For NC(=O)C1CCCN(C(=O)CCc2nnc(C3(c4ccc(Cl)cc4)CCC3)o2)C1 (configuration not stated) the results were Rtt109 HAT inh inactive, SMARCA2 activ inactive, dFosB act inactive, CDK5 p35 inh inactive and DYRK1A inh inactive.
For CN1C(=S)SC2CS(=O)(=O)CC21C (configuration not stated) the results were Rtt109 HAT inh inactive, SMARCA2 activ 11.8, dFosB act inactive, CDK5 p35 inh inactive, DYRK1A inh inactive, SMARCA2 conf inactive and VP16 Luc act inactive.
`C[C@H](CO)N1C[C@H](C)[C@H](CN(C)C(=O)C2CCC2)Oc2cc(C#CC3CC3)ccc2S1(=O)=O` gave esBAF inh inactive.
`C[C@H](CO)N1C[C@H](C)[C@@H](CN(C)C(=O)C2CCOCC2)Oc2ncc(-c3ccccc3F)cc2C1=O` gave esBAF inh inactive.
